Experimental data published in PubChem BioAssay (NCI).
About 83,000 compounds went through this panel and 20% of them were active in at least one assay; those are over-represented in the sample as a whole.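 The endpoint reported here, percent growth, reads 100 for growth as untreated, 0 for no net growth and -100 for all cells dead.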 Active and inactive are the calls of the source. Rule for the calls: active = growth percent below 10; inactive = the rest.

Experiments:
Experiment in all cases: NCI-60 one-dose screen, 48 h (100 = growth as untreated, 0 = no growth, -100 = all killed)
Conditions in all cases: 10 µM unless noted
[1] = tested on: HCT-15 colon
[2] = tested on: HT29 colon
[3] = tested on: SNB-75 CNS
[4] = tested on: SNB-19 CNS
[5] = tested on: U251 CNS
[6] = tested on: PC-3 prostate
[7] = tested on: LOX IMVI melanoma
[8] = tested on: SK-MEL-5 melanoma
[9] = tested on: UACC-62 melanoma
[10] = tested on: SK-MEL-28 melanoma

Measured: growth

CC1OC(O[C@@H]2[C@H](O)C(CO)OC(O[C@H]3COC(O[C@H]4CC[C@]5(C)[C@H]6CC[C@]78OC[C@@]9(CCC(C)(C)C[C@H]97)[C@H](O)C[C@@]8(C)[C@]6(C)CC[C@H]5C4(C)C)[C@@H](OC4OC(CO)[C@@H](O)[C@@H](O)[C@@H]4O)[C@@H]3O)[C@H]2OC2OC[C@@H](O)[C@@H](O)[C@@H]2O)[C@@H](O)[C@@H](O)[C@H]1O (some centres not stated)
active: [1] -52.8% | [2] -79% | [3] -87.1% | [4] -69.2% | [5] -86.8% | [6] -85.4% | [7] -82.7%

C=C(C)C(=O)O[C@H]1C[C@@]2(C)OC(=CC2=O)/C(C)=C\[C@H]2OC(=O)C(=C)[C@H]12
inactive: [3] 33.3% | [4] 49.1%
active: [1] 1.22% | [2] 1.99% | [5] 6.75% | [6] -2.26% | [7] -58.6%

COc1ccc(-c2nn(-c3ccccc3)cc2/C=C/C(=O)c2ccc(NC(=O)CCCCCCC(=O)NO)cc2)cc1
inactive: [1] 80.5% | [2] 94.4% | [3] 96.6% | [4] 106% | [5] 106% | [6] 95.8% | [8] 101% | [9] 94.9% | [10] 113%

Cc1ccc(NC(=O)N[C@@H](Cc2cc(F)cc(F)c2)C(=O)NC2C(=O)N3CCC[C@H]3C(=O)N3CCCC[C@H]3C(=O)N[C@@H](C)C(=O)N3C[C@H](C)C[C@H]3C(=O)O[C@H]2C)c(F)c1 (some centres not stated)
active: [8] 2.32%
inactive: [1] 14.1% | [2] 26.5% | [3] 34.7% | [4] 26.3% | [5] 28.3% | [6] 15% | [9] 30.3% | [10] 44.1%

C#C[C@]1(O)CC[C@H]2[C@@H]3CC=C4c5sc(Nc6ccc(OC)nc6)nc5CC[C@]4(C)[C@H]3CC[C@@]21C
inactive: [4] 50.5% | [5] 17.8% | [6] 29.9% | [8] 52.1% | [9] 70.5% | [10] 68.8%
active: [1] -66.4% | [2] -4.57% | [3] -8.98%

CN1CCN(c2nc(-c3cnc4ccccc4n3)cc3ccccc23)CC1
inactive: [2] 21.3% | [3] 72.7% | [4] 81.1% | [5] 68% | [6] 70.8% | [8] 66.4% | [10] 30.9%
active: [1] 7.27% | [9] -7.14%

COc1ccc(C(=O)c2c(N)c(C#N)cn2-c2cccc(OC)c2)cc1
inactive: [1] 19.8% | [4] 26.8% | [5] 33.8% | [6] 33.9% | [8] 35.1% | [9] 18.8% | [10] 45.8%
active: [2] 7.88% | [3] -23.4%

COc1ccc(-c2nc(SCC(C)C)nc(N/N=C\c3cccc([N+](=O)[O-])c3)c2C#N)cc1
inactive: [1] 46.3% | [2] 49.9% | [4] 38.6% | [5] 13% | [6] 55.2% | [8] 68.3% | [9] 75.6% | [10] 77.7%
active: [3] -11.2%

O=c1cc(-c2ccccc2)nc2sc(-c3c[nH]c4ccc(F)cc34)nn12
active: [3] -37.9%
inactive: [1] 67.8% | [2] 73.2% | [4] 77.5% | [5] 57.9% | [6] 64.9% | [8] 69.8% | [9] 68.1% | [10] 67.7%

COc1ccc(-c2ccc3c4c(cccc24)C(=O)N(N2C(=O)c4cccc5cccc(c45)C2=O)C3=O)cc1
inactive: [1] 99.1% | [2] 99.1% | [3] 73.4% | [4] 96.3% | [5] 104% | [6] 87.7% | [8] 99.6% | [9] 96.8% | [10] 106%

N=c1c2cc(-c3ccccc3)oc2ncn1/N=C/c1ccccc1
inactive: [1] 36.9% | [2] 73.6% | [3] 67% | [4] 87.5% | [5] 84.7% | [6] 71.9% | [8] 90.8% | [9] 47.6% | [10] 83.4%

O=C1c2c(c3c4cccnc4[nH]c3c3ccc4ccccc4c23)C(=O)N1CCN1CCNCC1
active: [1] 3.44%
inactive: [2] 57.9% | [3] 84% | [4] 76.3% | [5] 56.2% | [6] 66.8% | [8] 91.7% | [9] 79.6% | [10] 108%

COc1ccc([C@@H]2[C@@H](O)C(=O)N2c2cc(OC)c(OC)c(OC)c2)cc1Cl
inactive: [1] 10.5% | [2] 12.8% | [3] 53.4% | [4] 30% | [6] 17.5% | [9] 26.1% | [10] 64.2%
active: [5] 1.75% | [8] 0.0843%

O=c1c2ccccc2nc(COc2ccccc2)n1/N=C/C=C/c1ccccc1
inactive: [1] 76.9% | [2] 98.1% | [3] 83.4% | [4] 82.9% | [5] 98.4% | [6] 89.6% | [8] 99.3% | [9] 94.5% | [10] 94.3%
